Compounds without any hit were thinned out: in the full panel of roughly 83,000, 20% have a hit.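 Note: values are percent growth. 100 is the growth of untreated cells, values between 100 and 0 indicate rising inhibition; between -100 and 0 indicates cell death.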 Unmarked numbers belong to inactive results. Active and inactive are the calls of the source. The calls were made as follows: active = growth percent below 10; inactive = the rest.

Among the test systems are SR leukemia; RPMI-8226 leukemia; OVCAR-8 ovarian; OVCAR-5 ovarian; OVCAR-4 ovarian; SK-OV-3 ovarian; IGROV1 ovarian; OVCAR-3 ovarian; HS 578T breast; NCI/ADR-RES ovarian.
Assay in all cases: NCI-60 one-dose screen, 48 h (100 = growth as untreated, 0 = no growth, -100 = all killed)
Conditions in all cases: 10 µM unless noted

On to `Oc1ccc2ccccc2c1N=Nc1nccs1`, for which the growth in the assay on SR leukemia was -10% (active); with RPMI-8226 leukemia, 2.25% (active); in the assay on OVCAR-8 ovarian, 14.9%; with OVCAR-5 ovarian, 45.3%; with OVCAR-4 ovarian, 16.2%; with SK-OV-3 ovarian, 51.6%. Also, the growth in the assay on IGROV1 ovarian was 184%; in the assay on OVCAR-3 ovarian, 1.47% (active); with HS 578T breast it was 213%; with NCI/ADR-RES ovarian, -22.6% (active).
In the case of `CCCCCCCCc1cc(Cl)c(O)c(Cl)c1`, the growth in the assay on SR leukemia was 83.1%; in the assay with RPMI-8226 leukemia, 98.3%; in the assay with OVCAR-8 ovarian it was 103%; in the assay with OVCAR-5 ovarian, 101%; with OVCAR-4 ovarian, 115%; with SK-OV-3 ovarian it was 101%. Besides, the growth was 133% in the assay with IGROV1 ovarian, 101% in the assay with OVCAR-3 ovarian, 98.7% with HS 578T breast and 103% in the assay with NCI/ADR-RES ovarian.
Regarding `OC(c1cc(-c2ccc(Cl)cc2)nc2c(Cl)cccc12)C1CCCCN1` (stereo not given), the growth with SR leukemia was -39.4% (active); in the assay on RPMI-8226 leukemia it was -17.3% (active); in the assay on OVCAR-8 ovarian it was -75.2% (active); in the assay on OVCAR-5 ovarian, -70.9% (active); in the assay with OVCAR-4 ovarian it was -85.6% (active); in the assay with SK-OV-3 ovarian it was -73.4% (active). For the same molecule, the growth is -73.7% (active) in the assay on IGROV1 ovarian, -95.1% (active) in the assay with OVCAR-3 ovarian, -47.6% (active) with HS 578T breast and -70.3% (active) in the assay with NCI/ADR-RES ovarian.
Consider `CCN(CC)CCNc1ccc([N+](=O)[O-])c2sc3ccccc3c(=O)c12`, for which the growth is 11.1% with SR leukemia; 22.2% with RPMI-8226 leukemia; 19.1% with OVCAR-8 ovarian; 45% in the assay with OVCAR-5 ovarian; 12% with OVCAR-4 ovarian; 32.6% with SK-OV-3 ovarian. The growth in the assay with IGROV1 ovarian is -10.9% (active); with OVCAR-3 ovarian, 36.7%; in the assay with HS 578T breast it was 20.4%; in the assay with NCI/ADR-RES ovarian, 32.8%.
Regarding `Clc1ccc(-n2ncc3c(NCCCN4CCOCC4)ncnc32)cc1`, the growth in the assay with SR leukemia was 88.9%; in the assay with RPMI-8226 leukemia it was 93.7%; in the assay on OVCAR-8 ovarian, 100%; in the assay with OVCAR-5 ovarian, 92.2%; in the assay on OVCAR-4 ovarian, 102%; in the assay on SK-OV-3 ovarian, 93.1%. The growth in the assay on IGROV1 ovarian is 103%; in the assay with OVCAR-3 ovarian it was 105%; with HS 578T breast it was 91.5%; in the assay with NCI/ADR-RES ovarian, 86.8%.
Turning to `CCOC(=O)c1c(C)[nH]c2ccc(O)cc12`, the growth in the assay with SR leukemia is 101%; with RPMI-8226 leukemia, 89.5%; in the assay with OVCAR-8 ovarian, 97.6%; in the assay on OVCAR-5 ovarian, 130%; with OVCAR-4 ovarian, 107%; in the assay on SK-OV-3 ovarian it was 99.2%. For the same molecule, the growth with IGROV1 ovarian was 103%; in the assay with OVCAR-3 ovarian, 105%; in the assay with HS 578T breast it was 92%; in the assay with NCI/ADR-RES ovarian, 101%.
With `OC(c1cc(C23CC4CC(CC(C4)C2)C3)nc2c(Cl)cc(Cl)cc12)C1CCCCN1` (stereo not given), the growth was -60.1% (active) in the assay on SR leukemia; -45.4% (active) in the assay on RPMI-8226 leukemia; -53.9% (active) in the assay on OVCAR-8 ovarian; -56% (active) with OVCAR-5 ovarian; -78.2% (active) in the assay on OVCAR-4 ovarian; -10.3% (active) in the assay on SK-OV-3 ovarian. For the same molecule, the growth with IGROV1 ovarian is -61.7% (active); in the assay with OVCAR-3 ovarian, -89.9% (active); with HS 578T breast, -49.9% (active); with NCI/ADR-RES ovarian, -51.2% (active).
As to `NCCCN(CCCN)CCCNCc1c2ccccc2c(CNCCCN(CCCN)CCCN)c2ccccc12`, the growth in the assay on SR leukemia is 96.6%; in the assay with RPMI-8226 leukemia, 91.7%; in the assay with OVCAR-8 ovarian it was 98.5%; in the assay with OVCAR-5 ovarian it was 108%; in the assay on OVCAR-4 ovarian, 99.8%; in the assay on SK-OV-3 ovarian, 100%. In addition, the growth in the assay on IGROV1 ovarian is 114%; in the assay with OVCAR-3 ovarian it was 107%; in the assay with HS 578T breast, 92.6%; in the assay on NCI/ADR-RES ovarian it was 93.9%.
Regarding `CCCCCC/C=C1\CCC(CN2CCCC2)C1=O` (stereo not given), the growth in the assay with SR leukemia is 43.5%; in the assay with RPMI-8226 leukemia, -12.2% (active); with OVCAR-8 ovarian, 106%; in the assay on OVCAR-5 ovarian, 135%; in the assay with OVCAR-4 ovarian, 109%; in the assay with SK-OV-3 ovarian, 110%. For the same molecule, the growth with IGROV1 ovarian was 113%; in the assay with OVCAR-3 ovarian, 103%; in the assay on HS 578T breast it was 96.3%; in the assay on NCI/ADR-RES ovarian, 105%.
As to `c1ccc(C2NCCNC2c2ccccc2)cc1` (stereo not given), the growth in the assay on SR leukemia was 98.1%; with RPMI-8226 leukemia, 108%; in the assay on OVCAR-8 ovarian it was 101%; with OVCAR-5 ovarian, 99.3%; in the assay on OVCAR-4 ovarian it was 116%; in the assay with SK-OV-3 ovarian it was 113%. The growth was 102% in the assay with IGROV1 ovarian, 113% in the assay on OVCAR-3 ovarian, 104% in the assay with HS 578T breast and 109% in the assay on NCI/ADR-RES ovarian.
Consider `CC(=O)OC1CC2CCC1(C)C2(C)C` (stereo not given), for which the growth was 97.6% with SR leukemia; 108% in the assay on RPMI-8226 leukemia; 98.9% in the assay with OVCAR-8 ovarian; 94.9% in the assay on OVCAR-5 ovarian; 113% with OVCAR-4 ovarian; 111% in the assay on SK-OV-3 ovarian. Also, the growth in the assay on IGROV1 ovarian was 106%; in the assay with OVCAR-3 ovarian, 103%; in the assay with HS 578T breast, 103%; in the assay with NCI/ADR-RES ovarian, 108%.
`Oc1c(Cl)cc(Cl)cc1C(c1cc(Cl)cc(Cl)c1O)C(Cl)(Cl)Cl`: the growth with SR leukemia is 9.73% (active); with RPMI-8226 leukemia, -9.94% (active); with OVCAR-8 ovarian, -0.45% (active); in the assay on OVCAR-5 ovarian it was 1.83% (active); with OVCAR-4 ovarian, 20.4%; in the assay with SK-OV-3 ovarian, -16.7% (active). For the same molecule, the growth is -15.7% (active) with IGROV1 ovarian, -7.63% (active) in the assay on OVCAR-3 ovarian, -11.5% (active) in the assay with HS 578T breast and -15.7% (active) in the assay on NCI/ADR-RES ovarian.
For `CC/C(=C(/CC)c1ccc(O)cc1)c1ccc(O)cc1`, the growth was 21.1% with SR leukemia; 61.7% with RPMI-8226 leukemia; 80.1% in the assay with OVCAR-8 ovarian; 89.4% in the assay on OVCAR-5 ovarian; 76.8% in the assay on OVCAR-4 ovarian; 38.4% with SK-OV-3 ovarian. In addition, the growth in the assay with IGROV1 ovarian is 82.4%; with OVCAR-3 ovarian it was 62.1%; in the assay on HS 578T breast, 63%; in the assay with NCI/ADR-RES ovarian, 40.8%.
As to `O=[N+]([O-])c1ccc(N2CCN(Cc3ccccc3)CC2)c2c1no[n+]2[O-]`, the growth in the assay on SR leukemia was -47.7% (active); in the assay with RPMI-8226 leukemia, -15.1% (active); in the assay on OVCAR-8 ovarian it was 0.836% (active); with OVCAR-5 ovarian, 26.5%; with OVCAR-4 ovarian, -50.2% (active); with SK-OV-3 ovarian, 58.4%. For the same molecule, the growth in the assay with IGROV1 ovarian is -42% (active); in the assay with OVCAR-3 ovarian, -53.7% (active); with HS 578T breast, 30.5%; in the assay on NCI/ADR-RES ovarian it was 24.5%.
